# Assay outcomes as filed in PubChem BioAssay.
# TDP1 cell noCPT = qHTS for Inhibitors of human tyrosyl-DNA phosphodiesterase 1 (TDP1): qHTS in cells in absence of CPT; DT40 Tdp1-/- hTDP1 cells, no CPT, ATP luminescence, 48 h; Potency, µM (highest dose often 46.2 µM), without a hit: at the highest dose activity change, negative = growth inhibition, most hits filed as inhibitors; hit rate 15% among 420,000; note: potency is the fitted concentration of half-maximal effect; % is set by controls: 0 for no effect and ±100 for the full control effect; nearly all actives have a fitted effect of over 55% in size
#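 A cellular qHTS used chicken DT40 cells lacking endogenous Tdp1 but carrying stably transfected human TDP1. Compounds were applied without camptothecin, and cell growth kinetics were judged by ATP-dependent luminescence after ≥48 hr.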
# IL-1B inflam inh = qHTS for Inhibitors of Inflammasome Signaling: IL-1-beta AlphaLISA Primary Screen; THP-1 LPS/ATP IL-1B secretion, AlphaLISA, 16 h; hits give low values; activity change, % at 57.5 µM; hit rate 4.7% among 360,000; in the data active = activity change below about -50%; inconclusive = mostly about -30% to -49%; note: % is set by controls: 0 for no effect and ±100 for the full control effect
#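 Secreted IL-1B measured by AlphaLISA bead assay after 16 h compound exposure of THP-1 cells; compounds (final up to 57.5 uM) added 1 h before LPS (250 ng/mL) and ATP (1.25 mM) stimulation; lower signal means less secretion.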
# HepG2 tox = qHTS for Inhibitors of TGF-b: Cytotox Counterscreen; HepG2 CAGA-GFP viability, ATP luminescence, 18 h; Potency, µM (top dose mostly 46.1 µM), inactives show at the highest dose activity change, negative = cytotoxicity, hits mostly cytotoxic; hit rate 0.76% among 410,000; AID 588856, 2011; note: potency is the fitted concentration of half-maximal effect
#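 HepG2 CAGA-GFP cells (1000/well, DMEM with 1% FBS) received compound, then TGF-beta at 500 pg/mL final, and were incubated 18 hours at 37 degrees C. Viability was read by CellTiter-Glo luminescence. Media-only wells were set as complete cell-killing and DMSO as no toxicity.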
# TDP1 inh = qHTS Assay for Inhibitors of Tyrosyl-DNA Phosphodiesterase (TDP1). Tyrosyl-DNA phosphodiesterase 1 (Homo sapiens), Q9NUW8. recombinant TDP1, AlphaScreen DNA substrate cleavage. Potency, µM (doses to about 130 µM), for inactives: top-dose activity change, negative = inhibition, actives largely listed as inhibitors. hit rate 0.28% among 350,000. AID 485290, 2010; note: potency is the fitted concentration of half-maximal effect; % is set by controls: 0 for no effect and ±100 for the full control effect; nearly all actives have a fitted effect of over 40% in size
# Target sequence (Q9NUW8 whole entry, looked up): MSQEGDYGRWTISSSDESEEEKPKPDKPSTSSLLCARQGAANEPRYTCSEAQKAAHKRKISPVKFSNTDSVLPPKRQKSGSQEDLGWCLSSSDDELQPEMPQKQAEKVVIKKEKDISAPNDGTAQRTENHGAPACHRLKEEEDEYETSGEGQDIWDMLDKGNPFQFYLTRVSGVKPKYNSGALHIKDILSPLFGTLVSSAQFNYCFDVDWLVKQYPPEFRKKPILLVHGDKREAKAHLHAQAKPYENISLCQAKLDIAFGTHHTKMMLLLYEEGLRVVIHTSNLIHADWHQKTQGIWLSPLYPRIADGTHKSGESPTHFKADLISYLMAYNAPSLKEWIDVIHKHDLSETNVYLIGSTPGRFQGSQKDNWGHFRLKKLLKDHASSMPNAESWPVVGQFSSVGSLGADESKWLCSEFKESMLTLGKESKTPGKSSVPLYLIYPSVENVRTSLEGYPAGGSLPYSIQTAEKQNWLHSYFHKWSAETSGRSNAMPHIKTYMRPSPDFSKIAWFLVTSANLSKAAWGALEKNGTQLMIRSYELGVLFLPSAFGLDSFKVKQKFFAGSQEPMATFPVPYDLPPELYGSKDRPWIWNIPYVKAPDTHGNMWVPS
#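 Recombinant E. coli-expressed Tdp1 (1 nM) preincubated with compound 15 min at RT, then 5'-biotin/3'-phosphotyrosine-FITC DNA substrate (15 nM) added for 5 min. AlphaScreen beads (10 ug/ml) added, 10 min RT; tyrosine-FITC cleavage read as signal loss.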
# TDP1 cell CPT = qHTS for Inhibitors of human tyrosyl-DNA phosphodiesterase 1 (TDP1): qHTS in cells in presence of CPT; chicken DT40 Tdp1-/-;hTDP1 cells + 20 nM CPT, ATP luminescence, 48 h; AID 686979, 2013; Potency, µM (highest dose often 46.2 µM), for inactives: top-dose activity change, negative = growth inhibition, most hits filed as inhibitors; hit rate 12% among 420,000; note: potency is the fitted concentration of half-maximal effect; % is set by controls: 0 for no effect and ±100 for the full control effect; nearly all actives have a fitted effect of over 55% in size
#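 Chicken DT40 Tdp1-/- cells complemented with human TDP1, 400 cells/well, exposed to compounds plus 20 nM camptothecin for at least 48 h at 37 C; viability read as ATP content by CellTiter-Glo luminescence.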
# TGFb inhibitor = qHTS for Inhibitors of TGF-b; HepG2 CAGA-GFP TGF-b/SMAD3 reporter, GFP fluorescence, 18 h; TGF-beta stimulated, 500 pg/mL final; Potency, µM (series often up to 46.1 µM), without a hit: at the top dose activity, negative = inhibition, usual class: inhibitors; hit rate 1.2% among 410,000; AID 588855, 2011; note: potency is the fitted concentration of half-maximal effect; % is set by controls: 0 for no effect and ±100 for the full control effect; nearly all actives have a fitted effect of over 65% in size
#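 Smad-responsive CAGA-GFP expression was quantified in HEPG2 cells exposed to compounds and 500 pg/mL final TGF-beta for 18 h at 37 degrees C; unstimulated wells defined full inhibition.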
# Numbers without * were called inactive; u = inconclusive; x = no result given; [ ] = remark or other dose. An excerpt weighted towards active compounds, which were near 18% of everything screened. Unless noted, calls come from the whole dose curve; as a rule, active = well fitted curve in the direction sought with a large enough effect; inconclusive = small, poorly fitted or top-dose-only effect, or another doubt; inactive = no such curve, though single readings can be large; an effect the other way counts as inactive or inconclusive.
SMILES,TDP1 cell noCPT,IL-1B inflam inh,HepG2 tox,TDP1 inh,TDP1 cell CPT,TGFb inhibitor
COc1ccccc1C(=O)NCCC(=O)Nc1ncccc1O,15%,-7,3%,1%,3%,7%
O=S(=O)(c1cccc(C(F)(F)F)c1)N1CCN(c2nc(-c3ccccc3)nc3ccccc23)CC1,-9%,x,-7%,1%,-17%,9%
Cc1cc(C)cc(C(=O)Nc2cccc(-c3nc4ncccc4o3)c2C)c1,-15%,x,3%,2%,1%,10%
[N-]=[N+]=NC[C@H](Cc1ccccc1)N1CC[C@@H](NC(=O)OCc2ccccc2)CCC1=O,16µM*,18,0%,x,u,-1%
O=C(Nc1ccccc1)c1cccc(Cn2cc(C(F)(F)F)ccc2=O)c1,21µM*,-4,-11%,3%,u,-7%
COc1cccc(C(=O)/C=C/c2ccc(N3CCCCC3)c([N+](=O)[O-])c2)c1,u,-96*,-54%,12%,18µM*,-19%
CCOc1cccc(C(=O)Nc2cccc(-c3nc4ncccc4o3)c2C)c1,u,-63*,-36%,9%,-8%,-1%
CCOc1cc(CNC(=O)c2ccc(C)c(NC(=O)c3nsc4ccccc34)c2)ccc1OC,7.3µM*,x,3%,3%,7.3µM*,-25%
O=C(NNC(=O)c1csc(N2CCOCC2)n1)c1cccnc1,-19%,15,-1%,x,21%,u
CCCCCCN1C[C@H](n2cc(C3CC3)nn2)[C@@H](O)C[C@@H]1c1ccc(OC)cc1,21µM*,3,-99%,x,u,u
Nc1ccc(N2CCCCC2)c2nonc12,16µM*,9,-76%,3%,26µM*,13µM*
COc1ccccc1NC(=O)CSc1nc(=O)n(Cc2ccncc2)c2c1CCCC2,2%,-10,3%,x,4%,u
Cn1cc(CNC(=O)c2cc(-c3ccccc3)nc3ccc(Br)cc23)cn1,u,4,-5%,1%,-5%,8%
COc1ccccc1NC(=S)N1CCN(C/C=C/c2ccccc2)CC1,u,-5,-8%,-1%,u,0%
COc1ccc(CN2C(=O)c3cccnc3C2=O)cc1S(=O)(=O)NC1CCCCC1,-5%,19,4%,3%,-15%,-6%
Cc1cc(/C=C(/C#N)c2nc3ccccc3[nH]2)c(C)n1-c1cc(C(=O)O)cc(C(=O)O)c1,-5%,18,0%,x,27%,14%
COc1ccccc1N1CCN(S(=O)(=O)c2ccc(F)c(C(=O)Nc3ccc(C)c(F)c3)c2)CC1,u,x,-23%,5%,16µM*,0%
CN(C)CCNC(=O)c1cccc(-c2cnc3c(NC=O)cc(-c4cccs4)cn23)c1,u,-10,-34%,x,u,u
CSc1nnc(CCNS(=O)(=O)c2ccc(Br)cc2)n1C,4%,5,1%,8%,4%,20%
CC(C)(c1ccccc1)c1ccc(OCCCNCCO)cc1,21µM*,u,-93%,4%,u,-25%
O=C1CC(/C=C/c2ccco2)=Nc2ccccc2N1,u,0,-1%,4%,u,-7%
CCCCc1cc(=O)oc2cc(O)cc(O)c12,9.2µM*,36,-2%,-3%,3%,1%
Cc1nnc(SCC(=O)N2c3ccccc3C(C)(c3ccccc3)CC2(C)C)s1 (configuration not stated),12µM*,-76*,5%,8%,16µM*,u
CC(=O)OC1c2ccccc2C(=O)N1Cc1ccccc1Cl (configuration not stated),-26%,-9,-10%,7%,6%,-17%
CCN(CC)c1ccc(N2C(=NC(=O)C3CCCO3)SC3CS(=O)(=O)CC32)cc1 (configuration not stated),15%,u,-1%,3%,-1%,-10%
SMILES,TDP1 cell noCPT,IL-1B inflam inh,HepG2 tox,TDP1 inh,TDP1 cell CPT,TGFb inhibitor
COc1ccc(CN2C(=O)CN(C3CCCCCC3)C(=O)C2c2ccc(OC)c(OC)c2)cc1 (configuration not stated),-24%,-14,-19%,2%,u,-8%
CCOC(=O)c1cc(C)n(CC2CCC(C(=O)Nc3ccc(OCC)cc3)CC2)c1C (configuration not stated),21µM*,x,-17%,3%,16µM*,u
O=C(c1cn(-c2ccccc2)nc1-c1cccc([N+](=O)[O-])c1)N1CCCCC1,u,-95*,14%,2%,-16%,0%
Cc1cc(C)c2c(n1)sc1c(O)cc(=O)[nH]c12,-11%,6,-7%,22µM*,12%,0%
COc1cccc(CN(C)C(=O)c2ccc(S(=O)(=O)N3CCCC3)cc2)c1OC,u,-1,-16%,2%,u,21%
N=c1nc(-c2ccccc2)n(-c2ccccc2)s1,u,x,-13%,x,u,-1%
O=C(NCc1ccccn1)[C@@H]1CCCN1C(=O)[C@@H]1CCCN1C(=O)c1c(F)cccc1F,-11%,23,x,x,10%,x
C[C@]1(C(=O)NCCCNc2ncc(C(F)(F)F)cc2Cl)C=C[C@@H](Cc2ccccc2)N1C(=O)c1ccccc1,26µM*,u,-19%,0%,u,u
CCN(C(=O)c1ccc2c(=O)n3c(nc2c1)CCCCC3)c1ccccc1C,u,18,-7%,2%,u,8%
COC(=O)c1ccc(CSC2=NC[C@@H]3[C@@H]4C(=O)N(C)C(=O)[C@@H]4[C@](Cc4ccccc4)(C(=O)OC)N23)cc1,u,-7,2%,0%[56.1 µM],16µM*,-3%
CN(CCOc1ccccc1)C(=O)C1CCC(=O)N(CCCN2CCCC2=O)C1 (configuration not stated),8%,12,4%,3%,5%,-4%
Cc1ccc(-n2c(SCC(=O)NCC3CCCO3)nc3ccccc3c2=O)cc1 (configuration not stated),-1%,-25,-8%,1%,u,0%
Cc1ccc(C)c(N2CCN(C(=O)Cn3cnc4onc(-c5ccc(F)cc5)c4c3=O)CC2)c1,u,x,-33%,-1%,23µM*,-29%
CCCc1sc(N2CCCC(C(N)=O)C2)nc1-c1ccccc1 (configuration not stated),18µM*,2,-48%,9%,u,u
